Measurements from publication PMC7862700, “An all-to-all approach to the identification of sequence-specific readers for epigenetic DNA modifications on cytosine”.

Columns and labels:
Assay in all cases: DAPPL (digital affinity profiling via proximity ligation, sequencing); 10 mM Tris-HCl pH 7.5, 50 mM NaCl, 1 mM DTT, 4% glycerol, room temperature, 30 min; GST-TFs on glutathione beads, 16-mer random dsDNA library, 0.1% formaldehyde crosslink after washing; high values mean tight binding
FEV = target: T1, FEV (Homo sapiens, UniProt Q99581 1-238); settings: protein: recombinant; tags: N-terminal GST; dsDNA, one strand shown
T1 sequence: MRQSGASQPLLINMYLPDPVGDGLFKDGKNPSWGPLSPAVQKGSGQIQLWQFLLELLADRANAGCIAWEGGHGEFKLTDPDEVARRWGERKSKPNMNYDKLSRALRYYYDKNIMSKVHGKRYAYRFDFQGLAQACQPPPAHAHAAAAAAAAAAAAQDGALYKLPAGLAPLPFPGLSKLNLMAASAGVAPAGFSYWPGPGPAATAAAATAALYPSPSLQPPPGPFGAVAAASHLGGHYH
Method in brief: (§1)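 Human transcription factors fused to GST were expressed in yeast, captured on glutathione beads, given DNA barcodes and pooled with a GST-only negative control. Pools were incubated with 200 nmole of a 16-mer random double-stranded DNA library in Tris/NaCl/DTT/glycerol buffer at room temperature for 30 min. They were then washed, crosslinked with 0.1% formaldehyde, proximity-ligated (BsaI/T4 ligase, 1 h, 37 °C), PCR-amplified and sequenced on an Illumina NextSeq500. Binding signal is each 6-mer's read frequency for a factor divided by its frequency for the GST control.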

ETV5 = ETV5 (Homo sapiens, UniProt P41161 1-510); settings: protein: recombinant; tags: N-terminal GST; dsDNA, one strand shown
Method in brief: as §1

HSF1 = HSF1 (Homo sapiens, UniProt Q00613 1-529); settings: protein: recombinant; tags: N-terminal GST; chain copies: 3; dsDNA, one strand shown
Method in brief: as §1

SPIC = target: T2, SPIC (Homo sapiens, UniProt Q8N5J4 1-248); settings: protein: recombinant; tags: N-terminal GST; dsDNA, one strand shown
T2 sequence: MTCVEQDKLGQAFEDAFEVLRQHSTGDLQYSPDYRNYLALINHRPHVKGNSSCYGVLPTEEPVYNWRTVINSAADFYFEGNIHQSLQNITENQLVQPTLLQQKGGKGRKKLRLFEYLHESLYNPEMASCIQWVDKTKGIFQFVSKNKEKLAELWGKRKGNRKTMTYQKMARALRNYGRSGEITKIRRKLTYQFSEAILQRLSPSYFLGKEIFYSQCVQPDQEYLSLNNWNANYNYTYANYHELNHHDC
Method in brief: as §1

ELF4 = ELF4 (Homo sapiens, UniProt Q99607 1-663); settings: protein: recombinant; tags: N-terminal GST; dsDNA, one strand shown
Method in brief: as §1

ELK4 = target: T3, ELK4 (Homo sapiens, UniProt P28324-2 1-405); settings: protein: recombinant; tags: N-terminal GST; dsDNA, one strand shown
T3 sequence: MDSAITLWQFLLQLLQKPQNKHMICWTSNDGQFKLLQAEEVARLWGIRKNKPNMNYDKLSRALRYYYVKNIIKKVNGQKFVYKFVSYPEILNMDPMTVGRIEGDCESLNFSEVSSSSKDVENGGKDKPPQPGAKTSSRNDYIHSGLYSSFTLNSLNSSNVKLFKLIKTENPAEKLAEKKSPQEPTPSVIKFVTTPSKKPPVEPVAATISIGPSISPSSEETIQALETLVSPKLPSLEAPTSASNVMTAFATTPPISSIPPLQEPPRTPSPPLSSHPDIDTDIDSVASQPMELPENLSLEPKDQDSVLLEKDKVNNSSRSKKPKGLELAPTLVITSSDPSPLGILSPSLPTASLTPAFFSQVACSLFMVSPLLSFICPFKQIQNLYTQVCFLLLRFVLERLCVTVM
Method in brief: as §1

ETV2 = target: T4, ETV2 (Homo sapiens, UniProt O00321 1-342); settings: protein: recombinant; tags: N-terminal GST; dsDNA, one strand shown
T4 sequence: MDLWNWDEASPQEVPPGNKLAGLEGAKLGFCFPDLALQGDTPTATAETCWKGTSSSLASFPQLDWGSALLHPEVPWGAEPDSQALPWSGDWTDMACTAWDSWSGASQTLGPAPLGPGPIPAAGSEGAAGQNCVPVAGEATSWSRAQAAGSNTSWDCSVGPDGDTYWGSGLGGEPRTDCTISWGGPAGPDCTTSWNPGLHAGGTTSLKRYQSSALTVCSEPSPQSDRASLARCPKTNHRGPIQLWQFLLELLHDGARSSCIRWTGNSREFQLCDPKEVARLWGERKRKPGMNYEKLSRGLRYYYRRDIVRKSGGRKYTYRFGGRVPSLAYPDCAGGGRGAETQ
Method in brief: as §1

ELF3 = target: T5, ELF3 (Homo sapiens, UniProt P78545 1-371); settings: protein: recombinant; tags: N-terminal GST; dsDNA, one strand shown
T5 sequence: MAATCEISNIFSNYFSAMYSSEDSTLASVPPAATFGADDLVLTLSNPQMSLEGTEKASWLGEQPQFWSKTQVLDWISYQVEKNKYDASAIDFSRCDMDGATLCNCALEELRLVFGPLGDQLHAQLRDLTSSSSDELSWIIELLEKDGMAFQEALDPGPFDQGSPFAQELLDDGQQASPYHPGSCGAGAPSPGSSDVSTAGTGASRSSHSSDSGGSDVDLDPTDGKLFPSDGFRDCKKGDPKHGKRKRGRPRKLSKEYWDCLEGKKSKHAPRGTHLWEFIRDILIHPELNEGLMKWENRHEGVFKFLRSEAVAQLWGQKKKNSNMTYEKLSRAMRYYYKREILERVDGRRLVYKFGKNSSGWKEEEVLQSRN
Method in brief: as §1

CRX = CRX (Homo sapiens, UniProt O43186 1-299); settings: protein: recombinant; tags: N-terminal GST; dsDNA, one strand shown
Method in brief: as §1

ETV1 = ETV1 (Homo sapiens, UniProt P50549 1-477); settings: protein: recombinant; tags: N-terminal GST; dsDNA, one strand shown
Method in brief: as §1

ERF = target: T6, ERF (Homo sapiens, UniProt P50548 1-548); settings: protein: recombinant; tags: N-terminal GST; dsDNA, one strand shown
T6 sequence: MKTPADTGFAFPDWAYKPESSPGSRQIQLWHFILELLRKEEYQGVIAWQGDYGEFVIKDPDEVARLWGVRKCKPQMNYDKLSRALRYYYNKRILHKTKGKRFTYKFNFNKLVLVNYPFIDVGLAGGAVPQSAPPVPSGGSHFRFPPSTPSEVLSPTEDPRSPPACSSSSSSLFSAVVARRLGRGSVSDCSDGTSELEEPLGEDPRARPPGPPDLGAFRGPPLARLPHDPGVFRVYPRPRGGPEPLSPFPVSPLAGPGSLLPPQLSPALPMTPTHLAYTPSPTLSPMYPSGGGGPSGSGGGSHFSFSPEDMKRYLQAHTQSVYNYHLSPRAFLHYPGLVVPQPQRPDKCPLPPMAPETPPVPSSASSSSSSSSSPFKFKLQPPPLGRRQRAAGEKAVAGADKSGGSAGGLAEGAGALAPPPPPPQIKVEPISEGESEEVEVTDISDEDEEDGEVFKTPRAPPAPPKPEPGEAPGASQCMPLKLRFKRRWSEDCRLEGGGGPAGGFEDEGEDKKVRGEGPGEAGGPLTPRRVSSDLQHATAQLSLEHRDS
Method in brief: as §1

ETV3L = target: T7, ETV3L (Homo sapiens, UniProt Q6ZN32 1-361); settings: protein: recombinant; tags: N-terminal GST; dsDNA, one strand shown
T7 sequence: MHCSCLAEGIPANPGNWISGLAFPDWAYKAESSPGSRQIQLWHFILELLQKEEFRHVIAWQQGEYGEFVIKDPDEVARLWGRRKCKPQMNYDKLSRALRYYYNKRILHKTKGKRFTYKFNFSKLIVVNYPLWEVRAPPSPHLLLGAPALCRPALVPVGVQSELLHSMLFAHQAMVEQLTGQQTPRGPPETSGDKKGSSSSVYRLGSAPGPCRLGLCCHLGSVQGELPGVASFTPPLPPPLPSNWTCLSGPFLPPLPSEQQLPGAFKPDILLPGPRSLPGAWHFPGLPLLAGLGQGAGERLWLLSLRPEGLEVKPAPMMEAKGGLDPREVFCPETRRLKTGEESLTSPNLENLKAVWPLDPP
Method in brief: as §1

ETS2 = target: T8, ETS2 (Homo sapiens, UniProt P15036 1-469); settings: protein: recombinant; tags: N-terminal GST; dsDNA, one strand shown
T8 sequence: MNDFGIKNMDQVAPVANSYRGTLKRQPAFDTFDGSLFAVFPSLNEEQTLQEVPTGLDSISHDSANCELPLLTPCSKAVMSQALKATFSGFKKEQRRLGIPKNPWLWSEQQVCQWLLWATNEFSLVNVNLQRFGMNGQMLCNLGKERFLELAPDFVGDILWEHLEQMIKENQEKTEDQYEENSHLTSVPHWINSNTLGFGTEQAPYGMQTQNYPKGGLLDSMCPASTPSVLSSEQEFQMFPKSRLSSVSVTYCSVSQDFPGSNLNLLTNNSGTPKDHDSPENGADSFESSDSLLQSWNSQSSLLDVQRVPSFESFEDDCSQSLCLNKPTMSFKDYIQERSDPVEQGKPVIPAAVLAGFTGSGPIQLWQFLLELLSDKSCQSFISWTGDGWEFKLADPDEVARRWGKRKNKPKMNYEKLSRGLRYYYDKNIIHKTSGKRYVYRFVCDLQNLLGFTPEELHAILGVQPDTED
Method in brief: as §1

SPDEF = target: T9, SPDEF (Homo sapiens, UniProt O95238 1-335); settings: protein: recombinant; tags: N-terminal GST; dsDNA, one strand shown
T9 sequence: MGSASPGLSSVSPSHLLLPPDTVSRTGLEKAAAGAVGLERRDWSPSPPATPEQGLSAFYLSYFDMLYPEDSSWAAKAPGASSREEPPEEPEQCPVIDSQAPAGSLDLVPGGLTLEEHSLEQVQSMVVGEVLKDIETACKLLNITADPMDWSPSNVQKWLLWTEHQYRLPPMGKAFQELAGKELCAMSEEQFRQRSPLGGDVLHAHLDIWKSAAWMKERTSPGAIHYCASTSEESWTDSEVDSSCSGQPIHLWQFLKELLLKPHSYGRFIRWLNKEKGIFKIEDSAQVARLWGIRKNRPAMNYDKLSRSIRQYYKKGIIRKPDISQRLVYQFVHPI
Method in brief: as §1

ETV7 = target: T10, ETV7 (Homo sapiens, UniProt Q9Y603 1-341); settings: protein: recombinant; tags: N-terminal GST; dsDNA, one strand shown
T10 sequence: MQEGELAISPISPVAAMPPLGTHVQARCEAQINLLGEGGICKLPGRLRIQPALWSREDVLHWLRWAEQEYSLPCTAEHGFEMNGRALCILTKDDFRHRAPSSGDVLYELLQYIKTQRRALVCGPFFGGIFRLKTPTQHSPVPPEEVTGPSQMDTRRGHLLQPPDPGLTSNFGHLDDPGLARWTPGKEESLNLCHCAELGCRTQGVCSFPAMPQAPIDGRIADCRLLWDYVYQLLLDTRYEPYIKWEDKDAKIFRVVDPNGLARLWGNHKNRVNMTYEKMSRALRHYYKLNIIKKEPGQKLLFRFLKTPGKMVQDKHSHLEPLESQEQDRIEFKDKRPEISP
Method in brief: as §1

ELF5 = target: T11, ELF5 (Homo sapiens, UniProt Q9UKW6-2 1-255); settings: protein: recombinant; tags: N-terminal GST; dsDNA, one strand shown
T11 sequence: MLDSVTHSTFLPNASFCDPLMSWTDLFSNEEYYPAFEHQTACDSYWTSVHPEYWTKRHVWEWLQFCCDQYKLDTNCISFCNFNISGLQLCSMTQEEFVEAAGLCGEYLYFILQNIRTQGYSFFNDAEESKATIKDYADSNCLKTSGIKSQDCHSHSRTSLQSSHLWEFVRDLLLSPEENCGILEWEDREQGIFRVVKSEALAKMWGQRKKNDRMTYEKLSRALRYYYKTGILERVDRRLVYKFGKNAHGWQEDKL
Method in brief: as §1

ETV3 = target: T12, ETV3 (Homo sapiens, UniProt P41162-2 1-143); settings: protein: recombinant; tags: N-terminal GST; dsDNA, one strand shown
T12 sequence: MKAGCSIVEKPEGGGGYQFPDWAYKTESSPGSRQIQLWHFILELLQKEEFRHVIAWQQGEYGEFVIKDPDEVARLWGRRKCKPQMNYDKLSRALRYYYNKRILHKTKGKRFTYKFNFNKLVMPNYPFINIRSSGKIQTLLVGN
Method in brief: as §1

ETV6 = ETV6 (Homo sapiens, UniProt P41212 1-452); settings: protein: recombinant; tags: N-terminal GST; dsDNA, one strand shown
Method in brief: as §1

ETV1, sequence (P50549 whole entry): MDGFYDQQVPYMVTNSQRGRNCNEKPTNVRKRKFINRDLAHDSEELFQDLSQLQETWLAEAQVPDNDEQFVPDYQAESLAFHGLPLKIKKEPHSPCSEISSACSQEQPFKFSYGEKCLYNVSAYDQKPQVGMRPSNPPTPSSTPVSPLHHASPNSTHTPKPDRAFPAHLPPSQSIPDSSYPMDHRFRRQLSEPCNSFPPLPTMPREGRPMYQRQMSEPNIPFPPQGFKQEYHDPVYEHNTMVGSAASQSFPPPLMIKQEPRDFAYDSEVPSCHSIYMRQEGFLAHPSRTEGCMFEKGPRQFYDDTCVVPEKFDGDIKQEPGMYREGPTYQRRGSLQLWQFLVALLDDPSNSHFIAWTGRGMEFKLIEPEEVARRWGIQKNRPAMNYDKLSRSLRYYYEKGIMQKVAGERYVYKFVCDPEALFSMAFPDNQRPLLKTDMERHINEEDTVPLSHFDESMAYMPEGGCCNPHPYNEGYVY
ETV6, sequence (P41212 whole entry): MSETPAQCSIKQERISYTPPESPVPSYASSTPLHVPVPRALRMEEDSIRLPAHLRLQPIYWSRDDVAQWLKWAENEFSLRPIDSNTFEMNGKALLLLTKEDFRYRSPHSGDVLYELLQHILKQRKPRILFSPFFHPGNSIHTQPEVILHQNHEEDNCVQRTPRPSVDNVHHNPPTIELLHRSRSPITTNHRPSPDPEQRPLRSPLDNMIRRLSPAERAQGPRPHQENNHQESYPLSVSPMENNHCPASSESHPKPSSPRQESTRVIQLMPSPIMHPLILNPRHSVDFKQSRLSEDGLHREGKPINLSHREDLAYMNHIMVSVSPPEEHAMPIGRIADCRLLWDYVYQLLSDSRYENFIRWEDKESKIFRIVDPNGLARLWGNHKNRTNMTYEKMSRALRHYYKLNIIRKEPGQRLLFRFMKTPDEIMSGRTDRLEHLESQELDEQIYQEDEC
ELF4, sequence (Q99607 whole entry): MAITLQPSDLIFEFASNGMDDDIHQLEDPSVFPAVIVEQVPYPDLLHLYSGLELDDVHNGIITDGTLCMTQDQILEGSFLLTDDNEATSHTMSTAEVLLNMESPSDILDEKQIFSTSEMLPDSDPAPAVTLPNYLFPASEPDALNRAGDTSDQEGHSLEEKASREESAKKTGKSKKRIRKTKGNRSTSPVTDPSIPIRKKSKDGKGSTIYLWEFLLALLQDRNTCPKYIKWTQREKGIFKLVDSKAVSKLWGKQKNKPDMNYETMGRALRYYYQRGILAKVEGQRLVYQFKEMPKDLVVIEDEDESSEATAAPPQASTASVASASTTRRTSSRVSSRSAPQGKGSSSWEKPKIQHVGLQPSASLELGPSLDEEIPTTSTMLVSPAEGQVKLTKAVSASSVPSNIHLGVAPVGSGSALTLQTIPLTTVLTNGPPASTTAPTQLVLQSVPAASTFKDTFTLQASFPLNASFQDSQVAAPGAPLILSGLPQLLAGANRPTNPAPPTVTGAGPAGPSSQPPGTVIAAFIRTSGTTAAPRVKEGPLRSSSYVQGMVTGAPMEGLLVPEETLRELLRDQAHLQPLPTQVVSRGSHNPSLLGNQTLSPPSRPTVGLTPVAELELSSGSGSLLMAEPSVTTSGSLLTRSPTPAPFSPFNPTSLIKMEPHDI
HSF1, sequence (Q00613 whole entry): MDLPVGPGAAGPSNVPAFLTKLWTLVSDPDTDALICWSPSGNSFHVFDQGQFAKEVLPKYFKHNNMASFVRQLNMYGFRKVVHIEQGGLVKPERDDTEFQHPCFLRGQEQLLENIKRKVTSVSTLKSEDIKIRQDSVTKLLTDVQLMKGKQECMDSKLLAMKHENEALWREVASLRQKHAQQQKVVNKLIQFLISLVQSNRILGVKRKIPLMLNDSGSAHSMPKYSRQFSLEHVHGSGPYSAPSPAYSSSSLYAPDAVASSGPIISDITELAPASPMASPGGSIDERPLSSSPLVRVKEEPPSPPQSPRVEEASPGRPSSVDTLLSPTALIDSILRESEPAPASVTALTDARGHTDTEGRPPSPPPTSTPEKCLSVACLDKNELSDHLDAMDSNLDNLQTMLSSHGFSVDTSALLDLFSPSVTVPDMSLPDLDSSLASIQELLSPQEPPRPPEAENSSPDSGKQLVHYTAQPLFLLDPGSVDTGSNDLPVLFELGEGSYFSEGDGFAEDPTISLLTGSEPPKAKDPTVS
ETV5, sequence (P41161 whole entry): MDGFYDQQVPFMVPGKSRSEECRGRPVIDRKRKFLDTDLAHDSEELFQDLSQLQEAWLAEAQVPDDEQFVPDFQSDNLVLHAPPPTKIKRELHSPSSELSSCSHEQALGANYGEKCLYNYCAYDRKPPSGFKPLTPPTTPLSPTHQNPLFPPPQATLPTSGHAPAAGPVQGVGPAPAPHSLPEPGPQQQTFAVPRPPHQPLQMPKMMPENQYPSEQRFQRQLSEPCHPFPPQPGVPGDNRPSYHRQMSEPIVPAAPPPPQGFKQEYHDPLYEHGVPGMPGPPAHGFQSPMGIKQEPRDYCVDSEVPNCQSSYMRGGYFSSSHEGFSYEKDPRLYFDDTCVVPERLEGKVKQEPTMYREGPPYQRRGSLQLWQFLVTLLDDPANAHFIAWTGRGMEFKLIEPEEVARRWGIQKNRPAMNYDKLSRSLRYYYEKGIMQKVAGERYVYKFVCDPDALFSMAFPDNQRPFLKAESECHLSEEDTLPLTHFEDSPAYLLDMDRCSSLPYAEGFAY
CRX, sequence (O43186 whole entry): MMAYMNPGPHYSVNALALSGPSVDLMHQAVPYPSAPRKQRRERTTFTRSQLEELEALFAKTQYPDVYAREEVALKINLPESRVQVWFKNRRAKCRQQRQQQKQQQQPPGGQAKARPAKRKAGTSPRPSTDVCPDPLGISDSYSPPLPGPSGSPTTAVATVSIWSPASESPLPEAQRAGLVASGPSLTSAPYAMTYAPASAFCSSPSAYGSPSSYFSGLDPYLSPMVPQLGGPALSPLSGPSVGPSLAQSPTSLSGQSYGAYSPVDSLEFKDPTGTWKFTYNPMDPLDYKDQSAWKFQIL

Question: Which results are given for ATTCCG?
Answer: binding signal (FEV): 1.79 fold enrichment (6-mer frequency, TF over GST control); binding signal (ETV5): 1.97 fold enrichment (6-mer frequency, TF over GST control); binding signal (HSF1): 1.52 fold enrichment (6-mer frequency, TF over GST control); binding signal (SPIC): 1.82 fold enrichment (6-mer frequency, TF over GST control); binding signal (ELF4): 1.61 fold enrichment (6-mer frequency, TF over GST control); binding signal (ELK4): 1.54 fold enrichment (6-mer frequency, TF over GST control); binding signal (ETV2): 1.79 fold enrichment (6-mer frequency, TF over GST control); binding signal (ELF3): 1.78 fold enrichment (6-mer frequency, TF over GST control); binding signal (CRX): 1.27 fold enrichment (6-mer frequency, TF over GST control); binding signal (ETV1): 1.81 fold enrichment (6-mer frequency, TF over GST control); binding signal (ERF): 1.58 fold enrichment (6-mer frequency, TF over GST control); binding signal (ETV3L): 1.74 fold enrichment (6-mer frequency, TF over GST control); binding signal (ETS2): 1.78 fold enrichment (6-mer frequency, TF over GST control); binding signal (SPDEF): 1.85 fold enrichment (6-mer frequency, TF over GST control); binding signal (ETV7): 1.62 fold enrichment (6-mer frequency, TF over GST control); binding signal (ELF5): 2.17 fold enrichment (6-mer frequency, TF over GST control); binding signal (ETV3): 1.89 fold enrichment (6-mer frequency, TF over GST control); binding signal (ETV6): 1.78 fold enrichment (6-mer frequency, TF over GST control)
